Screening results: PubChem, National Center for Advancing Translational Sciences (NCATS)
Shown are actives, neighbours in structure and some others; about 7.9% of the full set was active somewhere.
MCF10A rereplic: DNA re-replication induction in MCF 10a cells; hit rate 2.9% among 350,000; MCF 10A DNA re-replication, Hoechst nuclear intensity, 48 h; Potency, µM (series often up to 46.1 µM), for inactives: at the top dose activity, positive = re-replication, actives largely listed as activators; also: % of control where 0% means no effect; nearly all actives have a fitted effect of over 50% in size
KB-3-1 tox: kills parental KB-3-1 adenocarcinoma cells; KB-3-1 viability, CellTiter-Glo ATP luminescence, 72 h; Potency, µM (series often up to 46.1 µM), most hits filed as cytotoxic; hit rate 1.4% among 400,000; also: % is scaled to controls: 0 for no effect and ±100 for the full control effect; nearly all actives have a fitted effect of over 60% in size
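Cytotoxicity measured as CellTiter-Glo luminescence after 72 h at 37 C. Compound titrations were pinned onto drug-naive KB-3-1 parental adenocarcinoma cells grown in DMEM with 10% FBS, and normalized data fitted to concentration-response curves.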
SW480 rereplic: DNA re-replication induction in SW480 cells; SW480 DNA re-replication, Hoechst DNA content imaging, 48 h; AID 624297; hit rate 1.8% among 340,000; Potency, µM (doses to about 46.1 µM), for inactives: at the top dose re-replication activation, hits mostly activators; also: % of control where 0% means no effect; nearly all actives have a fitted effect of over 55% in size
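Hoechst fluorescence of nuclei (405 nm excitation, 500-530 nm emission) measured by plate-scanning imager after 48 hr compound exposure at 37 C; re-replication scored as increased number of nuclei with elevated intensity.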
HT1080NT lethal: kills 2HG-producing HT-1080-NT fibrosarcoma cells | hit rate 1.6% among 360,000 | HT-1080-NT fibrosarcoma viability, CellTiter-Glo ATP luminescence, 48 h | Potency, µM (doses to about 46.1 µM), inactives show top-dose activity, negative = less viability, most hits filed as cytotoxic;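 also: NT is the 2HG producing partner of a matched IDH1 knockdown line; 0% = DMSO-treated cells and -100% = media-only wells without cells; nearly all actives have a fitted effect of over 55% in size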
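750 cells/well, RPMI + 5% FBS; 2 h settle, compound pin-transfer, 48 h at 37 degrees C. CellTiter-Glo 10 min RT, luminescence. Normalized to DMSO and media-only wells.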
HT1080 IDH1KD tx: HT-1080 IDH1 knockdown cell toxicity (counter line) | HT-1080 IDH1 knockdown viability, ATP luminescence, 48 h | Potency, µM (top dose mostly 46.1 µM), without a hit: at the top dose activity, negative = toxicity, hits mostly cytotoxic | hit rate 2% among 360,000;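 also: 0% = DMSO wells and -100% = cell-free medium wells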
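% activity derives from luminescence (CellTiter-Glo), normalised to DMSO and no-cell wells. HT-1080-IDH1KD cells, 750/well, had 48 h compound exposure at 37 °C.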
KB-V1 MDR tox: KB-V1 MDR subline cytotoxicity; Potency, µM (titrated, usually from 46.1 µM), actives largely listed as cytotoxic; AID 1347076; hit rate 3.4% among 400,000; KB-V1 MDR cells viability, CellTiter-Glo, 72 h; also: % is scaled to controls: 0 for no effect and ±100 for the full control effect; nearly all actives have a fitted effect of over 60% in size
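Potencies derive from concentration-effect curves fitted to normalized luminescence (CellTiter-Glo) of KB-V1 cells treated for 72 h at 37 degrees C in phenol-red-free DMEM containing 10% FBS.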
* hit, by the source's call; i = inactive; u = inconclusive; x = not tested or not shown. Calls follow the shape of the dose curve; as a rule, active = well fitted curve in the direction sought with a large enough effect; inconclusive = small, poorly fitted or top-dose-only effect, or another doubt; inactive = no such curve, though single readings can be large; an effect the other way counts as inactive or inconclusive. Potency is read from the fitted curve at half-maximal effect.

SMILES	MCF10A rereplic	KB-3-1 tox	SW480 rereplic	HT1080NT lethal	HT1080 IDH1KD tx	KB-V1 MDR tox
CCOc1cc(/C=C2\CCn3c2nc2cc(Cl)ccc2c3=O)ccc1O	13µM*	i	10µM*	-9%	-11%	i
CN1CCN(c2ccc(CNC(=O)C3(C)Cc4c(-c5ccccc5)ccnc4O3)cc2)CC1 (stereo not given)	x	i	x	-8%	-16%	i
O=C(Nc1nc(-c2cccs2)cs1)c1ccc(Cl)cc1	u	u	0%	u	u	21µM*
CS(=O)(=O)c1ccccc1C(=O)Nc1ccc(-c2nc3ccccc3[nH]2)cc1	-4%	i	6%	3%	0%	i
CCCCCCCCOC(=O)C1=C(C)Nc2nnnn2C1c1cccs1 (stereo not given)	u	u	16%	u	u	15µM*
CCOc1ccccc1C1CC(=O)Nc2cc3c(cc21)OCCO3 (stereo not given)	7.3µM*	0.46µM*	2.9µM*	u	4.1µM*	u
COc1ccc(-c2nnc(SC(C)C(=O)O)o2)cc1 (stereo not given)	x	i	x	x	x	i
CCOC(=O)c1ccc(NC(=S)Nc2cccc(C)n2)cc1	u	i	4%	-2%	-1%	i
O=C1C[C@H]2C=CCc3cccc(c32)CN1Cc1ccc(Br)cc1	x	i	x	x	x	u
O=[N+]([O-])c1ccc(C2=CSC3=NCCN23)cc1	1%	i	-4%	-5%	1%	u
CCOC(=O)C1CCCN(C(=O)c2nn(-c3ccc(C)cc3)c(=O)n(C)c2=O)C1 (stereo not given)	x	i	x	x	x	i
CSCC[C@H](NC(=O)c1ccc(Cl)c([N+](=O)[O-])c1)c1nc2ccccc2[nH]1	u	u	13%	u	u	u
CCOc1cc(C=C(C(=O)OC)C(=O)OC)ccc1OCc1ccc([N+](=O)[O-])cc1	0.65µM*	18µM*	15µM*	5.8µM*	7.3µM*	u
COc1ccc(C(=O)NC(=S)Nc2ccccc2N2CCOCC2)cc1Br	u	i	-1%	5%	5%	16µM*
COC(=O)c1cc(CSc2nnc(NC3CCCCC3)s2)oc1C	25%	u	-1%	-4%	18µM*	21µM*
CCc1ccccc1NC(=O)N1CCOc2ccccc21	x	i	x	x	x	i
Cc1ncc(CO)c(/C=N/NC(=S)Nc2ccc(C(C)C)cc2)c1O	20%	u	2.9µM*	3%	u	i
COc1ccc(-c2[nH]nc3nc(N4CCN(C(=O)c5ccoc5)CC4)cc(C(F)(F)F)c23)cc1	x	u	x	u	u	6.5µM*
CCOC(=O)[C@]12CCCC=C1N(Cc1ccccc1)C(=O)[C@H](CC(=O)NCCCCc1ccccc1)C2	x	i	x	-21%	u	u
CCOC1CCCc2oc(-c3ccc(N(C)C)cc3)c(C(=O)OC)c21 (stereo not given)	x	u	x	u	u	8.2µM*
O=C(CCS(=O)(=O)c1ccc(Br)s1)Nc1cc(C(F)(F)F)cc(C(F)(F)F)c1	x	i	x	x	x	u
c1ccc(-c2c3ccccc3nc3[nH]c4ccccc4c23)cc1	u	i	12µM*	-9%	-1%	i
COc1cc2c(C(=O)NCc3ccc4c(c3)OCO4)cn(CC(C)C)c(=O)c2cc1OC	15µM*	i	-2%	-5%	-9%	i
Cc1ccc(/C=N/Nc2nc3ccccc3[nH]2)s1	u	i	u	1%	-7%	15µM*
CCC[N+](C)(C)c1ccc(/C=C/c2ccncc2)cc1	x	1.5µM*	x	x	x	i
SMILES	MCF10A rereplic	KB-3-1 tox	SW480 rereplic	HT1080NT lethal	HT1080 IDH1KD tx	KB-V1 MDR tox
COc1ccc(-c2nc3ccccc3s2)cc1NC(=O)c1ccc(F)cc1	x	i	x	x	x	i
O=C(NCc1ccccc1)C(c1cccs1)N(Cc1cccs1)C(=O)c1cnccn1 (stereo not given)	u	i	9%	5%	0%	2.6µM*
CCOC(=O)C1CCCN(C(=O)c2ccc3c(c2)N(Cc2ccccc2F)C(=O)c2ccccc2S3=O)C1 (stereo not given)	x	i	x	x	x	i
CCOC(=O)CNC(=S)n1ncnc1N	-7%	i	5.8µM*	13%	11%	i
Cc1cc2c(cc3c(SCC(=O)Nc4cccc(Cl)c4C)nnc(C)n32)o1	x	i	x	x	x	u
COc1cc2nc(N3CCOCC3)nc(NC(C)C)c2cc1OC	x	x	x	-2%	15%	x
CC(C)[C@H](N)c1nnc(SCc2ccc(Cl)cc2)o1	0%	i	-22%	-24%	-14%	16µM*
CCOc1ccc(N2C(=O)S/C(=C\c3ccc(O)c(OC)c3)C2=O)cc1	0%	i	u	-5%	1%	i
S=C(NCCCc1cnc[nH]1)NCCCN(Cc1ccc(Cl)cc1)c1ncc(Br)cn1	x	i	x	x	x	i
COc1ccc(N2CCN(C(=O)NCc3ccc(C)cc3)CC2)cc1	u	0.52µM*	u	-26%	u	5.8µM*
CCCCCCC1CCC(C(=O)NC(CCSC)C(=O)NC(C(=O)OC)C(C)C)CC1 (stereo not given)	7.3µM*	i	17%	u	-22%	i
COc1ccc(-c2nc3sc(CCNC(=O)c4cc(OC)c(OC)c(OC)c4)c(C)n3n2)cc1	x	i	x	x	x	i
O=S(=O)(Nc1ccc(F)cc1Cl)c1ccc(-c2cnc(C3CC3)o2)cc1	1µM*	1.2µM*	u	1.2µM*	u	1.5µM*
COc1ccc(-c2cc(-c3nnc(COC(=O)c4ccc(O)cc4)o3)c3ccccc3n2)cc1OC	u	i	u	u	u	u
CC(=O)c1ccc(OCc2ccc(C(=O)c3ccccc3)cc2)cc1	13%	15µM*	-14%	-30%	-24%	16µM*
COc1ccc(NC(=O)C2(C)CCN2C(=O)c2ccc(C(C)(C)C)cc2)cc1OC (stereo not given)	x	15µM*	x	2%	u	16µM*
N#Cc1c(N)nc(SCc2ccccn2)c(C#N)c1-c1cccs1	1%	u	-2%	-7%	u	2.9µM*
O=Cc1cc(Cl)ccc1OCCN1CCC(Cc2ccccc2)CC1	u	u	-1%	21µM*	u	i
COc1ccc(-c2nnc(SCC(=O)Nc3cccc(F)c3)s2)cc1	x	i	x	x	x	i
COc1ccc(Cc2c(-c3ccco3)nc3c(C)cc(Br)cn23)c(C)c1	x	u	x	u	6.5µM*	i
CCn1cc(C(=O)N2CCN(c3ccc(F)cc3)CC2)c2cc(OC)c(OC)cc2c1=O	0%	i	u	-2%	-2%	i
Cc1oc2cc(Br)c(O)c(Br)c2c1-c1ccccc1	u	u	-5%	-18%	u	i
